MOR-DOR ag: agonists of human mu-delta opioid receptor heterodimerization | cells, OPRM1-OPRD1 heterodimerization, luminescence | activation, % at 9.3 µM | 340,000 compounds, 0.3% hits | AID 504326; in the data active means activation above about 18%;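 further: 0% = vehicle-treated cells and 100% = reference agonist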
Target sequence (P35372 whole entry, looked up): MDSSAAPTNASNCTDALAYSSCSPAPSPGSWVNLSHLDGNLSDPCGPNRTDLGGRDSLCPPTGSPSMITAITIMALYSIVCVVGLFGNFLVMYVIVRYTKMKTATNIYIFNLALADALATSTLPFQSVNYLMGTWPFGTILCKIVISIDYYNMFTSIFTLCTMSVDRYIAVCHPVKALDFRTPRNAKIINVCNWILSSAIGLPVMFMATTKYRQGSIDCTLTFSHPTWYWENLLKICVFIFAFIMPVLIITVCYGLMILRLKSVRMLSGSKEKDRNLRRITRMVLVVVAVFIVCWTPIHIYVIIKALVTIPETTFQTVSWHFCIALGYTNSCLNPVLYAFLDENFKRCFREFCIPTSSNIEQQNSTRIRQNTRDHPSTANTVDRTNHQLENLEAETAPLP
Target sequence (P41143 whole entry, looked up): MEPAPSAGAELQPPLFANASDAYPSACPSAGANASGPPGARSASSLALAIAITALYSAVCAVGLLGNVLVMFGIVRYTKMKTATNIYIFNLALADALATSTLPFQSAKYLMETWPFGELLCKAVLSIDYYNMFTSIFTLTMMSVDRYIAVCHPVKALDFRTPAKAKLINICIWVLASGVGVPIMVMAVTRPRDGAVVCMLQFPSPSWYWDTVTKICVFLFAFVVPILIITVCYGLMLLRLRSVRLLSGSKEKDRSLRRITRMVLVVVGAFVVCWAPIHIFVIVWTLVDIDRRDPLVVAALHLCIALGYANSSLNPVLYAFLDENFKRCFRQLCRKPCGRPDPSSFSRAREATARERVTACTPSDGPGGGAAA
HTR5A ag: activates human HTR5A in OPRM1-OPRD1 agonist counter-screen | P47898 | HTR5A agonist assay, luminescence, cell-based | activation, % at 9.3 µM | 340,000 compounds, 0.61% hits | AID 504692; in the data active means activation mostly above about 9.5%, no sharp cut-off; inactive means mostly below about 7.6%;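 further: 0% = cells with vehicle only and 100% = reference agonist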
HTR5A inv ag: inverse agonist of human HTR5A in OPRM1-OPRD1 counter-screen; HTR5A cell line, luminescence, inverse agonism; inhibition, % at 9.3 µM; 340,000 compounds, 0.083% hits; AID 504634; in the data active means inhibition mostly above about 23%, no sharp cut-off; inactive means mostly below about 18%;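 further: 0% = cells with DMSO and 100% = no-cell wells with DMSO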
OPRM1-OPRD1 inv: mu-delta opioid heterodimer inverse agonism; P35372+P41143; cell-based MOR-DOR heterodimer luminescence; inhibition, % at 9.3 µM; 340,000 compounds, 0.21% hits; AID 504357; in the data active means inhibition above about 22%, passing the limit was not always enough;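 further: 0% = cells with DMSO and 100% = wells without cells with DMSO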
* hit, by the source's call. Only some compounds are listed: those with a hit (about 1.1% of all), similar ones and a draw of the others.

Results for CCc1ccc(C(=O)NNc2cc(Cl)cc(Cl)c2)cc1 ?
MOR-DOR ag: 3.2; HTR5A ag: -0.8; HTR5A inv ag: -8.0; OPRM1-OPRD1 inv: -16.2

Results for COc1ccc(S(=O)(=O)N2CCOCC2)cc1NC(=O)CSc1ncccn1 ?
MOR-DOR ag: -1.5; HTR5A ag: 10.8*; HTR5A inv ag: -44.3; OPRM1-OPRD1 inv: 7.7

How did OCCN1CCN(c2ncnc3c2c(-c2ccccc2)cn3-c2ccc(F)cc2)CC1 do in these assays?
MOR-DOR ag: -9.5; HTR5A ag: -17.1; HTR5A inv ag: 44.2*; OPRM1-OPRD1 inv: 45.0*

How did CNC1=C(N(C(C)=O)c2ccc(Br)cc2)C(=O)c2ccccc2C1=O do in these assays?
MOR-DOR ag: 6.2; HTR5A ag: 1.8; HTR5A inv ag: 9.0; OPRM1-OPRD1 inv: -30.2

What do the screens show for `Cc1ccc(C(=O)NNc2ncnc3c2cnn3C)cc1`?
MOR-DOR ag: -4.0; HTR5A ag: 3.7; HTR5A inv ag: -20.1; OPRM1-OPRD1 inv: 21.2

What do the screens show for `Cc1cccc(CS(=O)(=O)Cc2ccc(C(=O)NCCc3ccccc3)o2)c1`?
MOR-DOR ag: -1.3; HTR5A ag: 2.2; HTR5A inv ag: -8.4; OPRM1-OPRD1 inv: 6.9

How did COc1ccc(-n2c(=O)c3ccccc3n(CC(=O)NC3CCCCC3)c2=O)c(OC)c1 do in these assays?
MOR-DOR ag: -2.3; HTR5A ag: 2.2; HTR5A inv ag: -8.0; OPRM1-OPRD1 inv: 14.6

What do the screens show for `COc1ccc(C(=O)C(CCC(CNC(C)(C)C)C(=O)c2ccc(OC)cc2)CNC(C)(C)C)cc1` (configuration not stated)?
MOR-DOR ag: 1.2; HTR5A ag: 12.7*; HTR5A inv ag: -38.0; OPRM1-OPRD1 inv: -7.7

Results for CC(C)N(C(=O)CSc1nc2ccccc2n1Cc1ccccc1)C(C)C ?
MOR-DOR ag: -0.7; HTR5A ag: 10.0*; HTR5A inv ag: -23.2; OPRM1-OPRD1 inv: 3.5

How did O=C(NC(=S)Nc1ccccc1C(=O)O)c1cncc(Br)c1 do in these assays?
MOR-DOR ag: -2.6; HTR5A ag: 1.8; HTR5A inv ag: -6.8; OPRM1-OPRD1 inv: 12.8

What do the screens show for `CC(C)CCNC(=O)Nc1ccc2c(c1)N(C)C(=O)CS2`?
MOR-DOR ag: -1.3; HTR5A ag: -1.0; HTR5A inv ag: 2.6; OPRM1-OPRD1 inv: 7.9

Results for COc1cc(/C=C2\COC/C(=C\c3ccc(O)c(OC)c3)C2=O)ccc1O ?
MOR-DOR ag: -0.6; HTR5A ag: -7.1; HTR5A inv ag: 16.1; OPRM1-OPRD1 inv: 2.9

Results for C=CCNC(=S)N/N=C(\C)c1ccccn1 ?
MOR-DOR ag: -7.2; HTR5A ag: -5.4; HTR5A inv ag: 12.9; OPRM1-OPRD1 inv: 34.6*

How did Cc1ccc(C)c(C(=O)COC(=O)CNS(=O)(=O)c2ccccc2)c1 do in these assays?
MOR-DOR ag: 0.1; HTR5A ag: 0.1; HTR5A inv ag: -0.2; OPRM1-OPRD1 inv: -0.6

What do the screens show for `O=C(O)CC(Cc1ccc(Cl)cc1)C(=O)Nc1ccccc1` (configuration not stated)?
MOR-DOR ag: -1.4; HTR5A ag: 10.1*; HTR5A inv ag: -38.4; OPRM1-OPRD1 inv: 7.1

How did Cc1ccc(NC(=O)CNCc2ccccc2)c(Br)c1 do in these assays?
MOR-DOR ag: 3.6; HTR5A ag: 0.0; HTR5A inv ag: 0.0; OPRM1-OPRD1 inv: -16.6

Results for COC(=O)c1ccc(SCC(=O)NC2CCCC2)c([N+](=O)[O-])c1 ?
MOR-DOR ag: -1.6; HTR5A ag: -0.5; HTR5A inv ag: 1.8; OPRM1-OPRD1 inv: 8.7

What do the screens show for `O=C(O)/C=C/C(=O)N1CCN(c2ccccc2F)CC1`?
MOR-DOR ag: -2.8; HTR5A ag: -1.7; HTR5A inv ag: 15.7; OPRM1-OPRD1 inv: 15.0

How did Cn1c(=O)c2c(ncn2Cc2ccc(Cl)cc2)n(C)c1=O do in these assays?
MOR-DOR ag: -2.1; HTR5A ag: 8.0*; HTR5A inv ag: -20.7; OPRM1-OPRD1 inv: 12.2

What do the screens show for `O=C(Nc1nc(-c2cccs2)cs1)c1ccc(Cl)s1`?
MOR-DOR ag: 5.1; HTR5A ag: 13.9*; HTR5A inv ag: -41.5; OPRM1-OPRD1 inv: -26.0

What do the screens show for `CCC1Nc2ncnc(N3CCN(c4ccccc4)CC3)c2N(Cc2ccccc2)C1=O` (configuration not stated)?
MOR-DOR ag: -13.1; HTR5A ag: -11.7; HTR5A inv ag: 49.0*; OPRM1-OPRD1 inv: 59.9*

Results for CC(C)(C)c1ccc(Oc2ccc(NC(=O)c3cccs3)cn2)cc1 ?
MOR-DOR ag: 5.6; HTR5A ag: 13.1*; HTR5A inv ag: -2.4; OPRM1-OPRD1 inv: -29.7

What do the screens show for `CN(C(=O)c1cccc(NC(=O)c2cccs2)c1)c1ccccc1`?
MOR-DOR ag: -0.3; HTR5A ag: 11.1*; HTR5A inv ag: 12.2; OPRM1-OPRD1 inv: 1.5

What do the screens show for `COc1cc2c(cc1NC(=O)C(C)OC(=O)c1ccc(S(=O)(=O)Nc3ccccc3Cl)cc1)oc1ccccc12` (configuration not stated)?
MOR-DOR ag: -2.4; HTR5A ag: 12.6*; HTR5A inv ag: -32.7; OPRM1-OPRD1 inv: 12.1

What do the screens show for `COc1ccc(CCNC(=O)c2cc(S(=O)(=O)N3CCCCC3)c[nH]2)cc1OC`?
MOR-DOR ag: -0.6; HTR5A ag: 3.0; HTR5A inv ag: -0.9; OPRM1-OPRD1 inv: 3.5

Results for CCCCc1ccc(-c2c(C#N)c(N)nc3c2CCCC3)s1 ?
MOR-DOR ag: -0.4; HTR5A ag: -0.6; HTR5A inv ag: -2.3; OPRM1-OPRD1 inv: 2.4

How did CCc1cc2c(C)ccc(C)c2nc1SCC(=O)Nc1cc(C)on1 do in these assays?
MOR-DOR ag: -1.3; HTR5A ag: -0.2; HTR5A inv ag: 13.7; OPRM1-OPRD1 inv: 8.3

Results for Cc1ccc(NC(=S)Nc2ccc(Br)cc2)cc1 ?
MOR-DOR ag: 6.0; HTR5A ag: 13.3*; HTR5A inv ag: -34.6; OPRM1-OPRD1 inv: -34.2

Results for O=C(Nc1c(C(=O)O)[nH]c2ccc(F)cc12)c1cccc(C(F)(F)F)c1 ?
MOR-DOR ag: -0.6; HTR5A ag: 11.9*; HTR5A inv ag: -37.4; OPRM1-OPRD1 inv: 3.3

How did Cc1cccc(C(=O)O/N=C2\CCCc3ccccc32)c1 do in these assays?
MOR-DOR ag: 1.3; HTR5A ag: 12.5*; HTR5A inv ag: -34.3; OPRM1-OPRD1 inv: -6.3

What do the screens show for `COc1cc(N=Nc2ccc(C)cc2S(N)(=O)=O)c(C)cc1N`?
MOR-DOR ag: -2.3; HTR5A ag: 9.8*; HTR5A inv ag: -35.0; OPRM1-OPRD1 inv: 12.0

What do the screens show for `O=C(CCc1ccccc1)N1CCN(c2ccc([N+](=O)[O-])cc2)CC1`?
MOR-DOR ag: -2.2; HTR5A ag: -3.7; HTR5A inv ag: -20.5; OPRM1-OPRD1 inv: 11.7

What do the screens show for `N/C(Cc1ccc([N+](=O)[O-])cc1)=N\OC(=O)c1ccccc1Br`?
MOR-DOR ag: 10.1; HTR5A ag: 8.8; HTR5A inv ag: -28.7; OPRM1-OPRD1 inv: -54.2

How did O=C(c1ccco1)N1CCN(C(=O)c2cc(-c3ccc(F)cc3)no2)CC1 do in these assays?
MOR-DOR ag: -1.2; HTR5A ag: -1.0; HTR5A inv ag: -5.1; OPRM1-OPRD1 inv: 6.3

Source: PubChem BioAssay (The Scripps Research Institute Molecular Screening Center)
